Results filed as inconclusive are left out. Entries that show only a call come without a potency. Values without a mark were called inactive. Active and inactive are the calls of the source. The call rests on the fitted dose curve; in most records, active means well fitted inhibition curve with a large enough effect; inconclusive means small, poorly fitted or top-dose-only effect; inactive means no such curve, though single readings can be large or run the other way.
These compounds were tested against Cytochrome P450 3A4 (Homo sapiens) (UniProt P08684) (assay: qHTS Assay for Inhibitors and Substrates of Cytochrome P450 3A4 (AID 884; further: nearly all actives have a fitted effect of over 50% in size)). Conditions: recombinant CYP3A4, Luciferin-PPXE luminescence; series mostly up to 57.1 µM.
Chain of Cytochrome P450 3A4 (Homo sapiens) (P08684 whole entry, looked up): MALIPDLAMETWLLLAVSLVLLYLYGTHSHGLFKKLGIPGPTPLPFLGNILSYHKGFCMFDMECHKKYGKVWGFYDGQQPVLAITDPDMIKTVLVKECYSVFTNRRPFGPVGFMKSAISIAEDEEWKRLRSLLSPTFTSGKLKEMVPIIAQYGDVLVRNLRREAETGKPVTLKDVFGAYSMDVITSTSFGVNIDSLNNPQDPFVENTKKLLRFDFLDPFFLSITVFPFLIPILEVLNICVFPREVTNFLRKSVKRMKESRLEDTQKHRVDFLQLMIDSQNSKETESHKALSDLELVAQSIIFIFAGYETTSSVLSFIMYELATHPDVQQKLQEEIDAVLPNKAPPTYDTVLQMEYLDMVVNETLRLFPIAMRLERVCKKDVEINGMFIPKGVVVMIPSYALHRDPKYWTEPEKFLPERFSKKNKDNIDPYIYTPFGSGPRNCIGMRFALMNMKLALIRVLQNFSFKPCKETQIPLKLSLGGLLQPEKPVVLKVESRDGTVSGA
How it was run: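 Luminescent readout of luciferin produced by CYP3A4 (20 nM) dealkylation of Luciferin-PPXE, 25 uM (its KM). NADPH-driven reaction ran 60 min at RT after 10 min compound preincubation; data scaled to 57 uM ketoconazole as 100% inhibition.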
Potency means the concentration at half of the fitted maximal effect.

Row | SMILES | Potency | activity change, negative = inhibition
1 | O=C(O)c1ccc(NS(=O)(=O)c2ccsc2C(=O)O)c(O)c1 | inactive | 
2 | CN1[C@H](Cc2ccccc2)C=C[C@]1(C)C(=O)NCC1CC1 | inactive | 
3 | COC(=O)[C@@H]1C[C@@]2(O)[C@@H](O)[C@@H](O)[C@@H](O)C[C@H]2N1Cc1ccc(C)s1 | inactive | 
4 | OB(O)c1csc2ccccc12 | inactive | 
5 | Cn1c(N)c(C(=O)COC(=O)c2cc(C(F)(F)F)nc3ccccc23)c(=O)n(C)c1=O | inactive | 
6 | Cc1cc(N)c2cc(OCCOc3ccc4nc(C)cc(N)c4c3)ccc2n1 |  | -0.402% [at 11.4 µM]
7 | O=C(Nc1cc(NC(=O)c2ccccc2)c(C(=O)O)cc1C(=O)O)c1ccccc1 | inactive | 
8 | Cn1c(N)cc(=O)n(Cc2ccccc2)c1=O | inactive | 
9 | OB(O)c1ccc(Br)cc1 | inactive | 
10 | COC(=O)CC[C@@H](C)[C@H]1CC[C@H]2[C@@H]3CC[C@@H]4C[C@H](O)CC[C@]4(C)[C@H]3C[C@H](O)[C@]12C | inactive | 
11 | O=C(N[C@@H](Cc1ccccc1)C(=O)O)c1ccccc1 | inactive | 
12 | Cc1cc(C(=O)O)sc1C(N)C(=O)O (stereo not given) | inactive | 
13 | c1ccc(-c2ccc(CN3C[C@@H]4C(c5ccccc5)C5(c6ccccc6)CC4(C5)[C@H]3c3ccccc3)cc2)cc1 (stereo not given in full) | inactive | 
14 | O=C(/C=C/c1ccc(OCc2ccccc2)cc1)c1cccs1 | inactive | 
15 | CN(C)/C=N/c1cc(=O)n(Cc2ccccc2)c(=O)n1C | inactive | 
16 | CN(C)/C=N/c1cc(=O)[nH]c(=O)n1CC1CC1 | inactive | 
17 | C[C@@H]1C=C[C@](Cc2ccccc2)(C(=O)O)N1C(=O)c1ccccc1 | inactive | 
18 | COC(=O)[C@@H]1C[C@@]2(O)[C@@H](O)[C@@H](O)[C@@H](O)C[C@H]2N1CC1CC1 | inactive | 
19 | C/C(CCC(=O)OC[C@@H]1O[C@H](C#Cc2ccccc2)C=C[C@@H]1Oc1ccc(C)cc1)=N/OC[C@@H](O)[C@H]1O[C@H]2OC(C)(C)O[C@H]2[C@@H]1O | 3.98 µM (active) | 
20 | COC(=O)[C@@H]1C[C@@]2(O)[C@H](O)[C@H](O)[C@H](O)C[C@H]2N1C/C=C/c1ccccc1 | inactive | 

Row | SMILES | Potency | activity change, negative = inhibition
21 | O=C(O)c1cc(C(F)(F)F)nc2ccccc12 | inactive | 
22 | COC(=O)[C@@H]1C[C@@]2(O)[C@@H](O)[C@@H](O)[C@@H](O)C[C@H]2N1Cc1ccc(N2CCOCC2)cc1 | inactive | 
23 | Cc1cccc(-c2cc(=O)c3cc(Br)ccc3o2)c1 | 12.6 µM (active) | 
24 | Cn1c(=O)c(C(=O)COC(=O)c2cc(C(F)(F)F)nc3ccccc23)c(N)n(Cc2ccccc2)c1=O | inactive | 
25 | COC(=O)c1ccc(C23CC4(C2)[C@H](CN(Cc2ccc(-c5ccccc5)cc2)[C@@H]4c2ccccc2)C3c2ccc(C(F)(F)F)cc2)cc1 (stereo not given in full) | inactive | 
26 | COC(=O)c1cccc(C23CC4(C2)[C@H](CN(Cc2ccc(-c5ccccc5)cc2)[C@@H]4c2ccccc2)C3c2ccc(Cl)nc2)c1 (stereo not given in full) | inactive | 
27 | COC(=O)[C@@H]1C[C@H]2CC[C@H](O)C[C@H]2N1Cc1ccc(N2CCN(C)CC2)cc1 | inactive | 
28 | COC(=O)[C@@H]1C[C@@]2(O)[C@H](O)[C@H](O)[C@H](O)C[C@H]2N1Cc1cc(F)ccc1F | inactive | 
29 | COC(=O)[C@@H]1C[C@@H]2CC[C@@H](O)C[C@@H]2N1Cc1ccccc1OS(=O)(=O)c1ccc(C)cc1 | 2.51 µM (active) | 
30 | CN(C)/C=N/c1cc(=O)[nH]c(=O)n1C | inactive | 
31 | COC(=O)CC1Oc2cc3oc4c(c3cc2O1)C(=O)CC(C)(C)C4 (stereo not given) | inactive | 
32 | NC(=O)NCc1ccccc1 | inactive | 
33 | O=[N+]([O-])c1ccccc1S(=O)(=O)NCC1CCC(CNCC2CCc3ccccc3C2)CC1 (stereo not given) | inactive | 
34 | N#Cc1ccc(C23CC4(C2)[C@H](CN(Cc2ccc(C(F)(F)F)cc2)[C@@H]4c2ccccc2)C3c2ccc(C(F)(F)F)cc2)cc1 (stereo not given in full) | inactive | 
35 | COC(=O)c1ccc(CN2[C@H](C(=O)OC)C[C@@]3(O)[C@@H](O)[C@@H](O)[C@@H](O)C[C@@H]23)cc1 | inactive | 
36 | C=CC[C@@H]1C=C[C@@H](O/N=C(/C)CCC(=O)OC[C@@H]2O[C@H](C#Cc3ccccc3)C=C[C@@H]2Oc2ccc(C)cc2)[C@@H](CO)O1 | 5.01 µM (active) | 
37 | COC(=O)[C@@H]1C[C@@]2(O)[C@H](O)[C@H](O)[C@H](O)C[C@H]2N1CC1CCCCC1 | inactive | 
38 | CCC1=C2CC[C@H]3C(=O)N(c4ccccc4)C(=O)[C@H]3[C@H]2[C@@]2(C)C(=O)N(Cc3ccccc3)C(=O)N2C1=O | inactive | 
39 | COC(=O)NC(c1cccc(C)c1)[C@@]1(C(=O)OC)CCCC1=O (stereo not given in full) |  | -25.8% [at 11.4 µM]
40 | COC(=O)[C@@H]1C[C@@]2(O)[C@H](O)[C@H](O)[C@H](O)C[C@H]2N1Cc1cccc2ccccc12 | inactive | 

— PubChem BioAssay (NCATS)
